Experimental data: PubChem BioAssay AID1508600 (Functional Genomics Laboratory (NCATS/FGL), 2020)
The whole screen tested about 53,000 sequences, of which about 3,700 (7%) were called active.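 How the source made its calls: active means gene knockdowns whose robust z-score for IL-1 alpha signal is at least 2 or at most -2, so actives lie on both sides; inactive means the rest.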 This excerpt belongs to a sample that is enriched for actives.

Test: Components of the Cytosolic LPS Sensing Pathway: Gene Identification via Genome-wide siRNA Screen;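 further: robust z of the log signal after scaling to non-targeting control siRNA wells of the plate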
Settings: RAW264.7 macrophages, IL-1a HTRF, actives lie on both sides, screened at 100 nM (by protocol), cells primed 5 h with Pam3CSK4 first
Method in brief: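 Read-out: IL-1a HTRF on supernatant, divided by plate negative-control median ×100, log-transformed and converted to robust z-score. Cells were RAW264.7 given 100 nM siRNA, Pam3CSK4-primed 5 hours, then LipidA-transfected 24 hour.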

Row | Sequence | z-score
1 | CCAUUAGCAAUGUGCUUCUTT against Unc13a | 0.268 (inactive)
2 | GGAUUUUCUCUAUGCAGGCTT against Dcaf15 | 0.0862 (inactive)
3 | GGGAGAGUUCCAUAAAUUGTT against Narf | -0.728 (inactive)
4 | GCCAGUCAUUAUAGUUAACTT against Slc47a1 | 1.57 (inactive)
5 | GGACGUGCUUACAUUGUACTT against Pcdhb9 | -0.212 (inactive)
6 | GCUACUCUCGCCUGUUACATT against Dcaf12 | 0.0053 (inactive)
7 | GGACCUGAAUUCCACUCCUTT against Socs1 | -0.147 (inactive)
8 | GGUUGUGACUACACUAUGGTT against Zfp456 | -1.7 (inactive)
9 | GGCUGCUCAAAAAGAACAUTT against Kif21b | 0.645 (inactive)
10 | GGAAAAGCAUUUUCAACGUTT against Lhfpl2 | -1.41 (inactive)
11 | GGCCGAAAGAUAAAAACAGTT against Rad51d | 0.173 (inactive)
12 | CGUCAUGCAUUUUUCUAAATT against Trim24 | 0.489 (inactive)
13 | GGACGGAGGAUUCUGAAACTT against Prepl | 2.42 (active)
14 | GGAUGUUAAAAUUGCCCUGTT against Olfr911-ps1 | 0.896 (inactive)
15 | GCCAAUUUGAAGGUUUUCATT against Tlr8 | 1.58 (inactive)
16 | CCUCAUGUCUGGCAUCUUGTT against Egr4 | -1.7 (inactive)
17 | GGAUAACAGCAAGCUGGCGTT against Taldo1 | -0.585 (inactive)
18 | GGAUUUCAAAGUGCUUUGCTT against Kifap3 | 3.44 (active)
19 | GGAGUUGAGCAAGACCAAGTT against Ccdc102a | 0.628 (inactive)
20 | GGUGGAUAGAGCAAUUGAATT against Jph1 | 1.5 (inactive)
21 | CCCAAUUUUUAGUUGCUAATT against Rab2b | 0.0495 (inactive)
22 | GCCCUCAUCAGAAGAAACUTT against Cox7b2 | 0.864 (inactive)

Row | Sequence | z-score
23 | GGAUUUAUUUGCCAACACUTT against Actbl2 | -2.28 (active)
24 | GGCAAACGAUAAAGAAAUCTT against Ptp4a2 | 1.58 (inactive)
25 | GGAAUUGGGUAGUACAAAATT against Irak1 | 0.282 (inactive)
26 | GGGCUUGAAAUUGAAAUGUTT against Ccl9 | -1.09 (inactive)
27 | GACAGAAAUAUAGACUCGATT against Ppp1r42 | -2.45 (active)
28 | GGGCCAAGGAAGAACUUCATT against Clec12a | -0.655 (inactive)
29 | AACAGAUCUUCUCUGGUCCTT against Klra15 | -2.47 (active)
30 | GGAUGCAGAUGUACAACUCTT against Slc25a28 | 2.17 (active)
31 | GCAGAGGUACGUGUUUGACTT against Gdf5 | 0.933 (inactive)
32 | GCCAGAUCUGUUAACCGCCTT against Gzmk | 2.15 (active)
33 | GGACCAAGCUGUUAUUAACTT against Dhodh | 0.46 (inactive)
34 | CCUCAAACCAUCAACAACCTT against Six3 | -2.04 (active)
35 | GGCGAAUUAAUUAACCGCCTT against Abcb10 | 0.798 (inactive)
36 | GGAGUUCGACAUUAGCGGATT against Ehf | 0.0965 (inactive)
37 | GGACUUCGACAAACUGAAGTT against Zfp532 | 0.547 (inactive)
38 | GGUGCCAACCUCAAUUCAUTT against Hnf4a | 1.9 (inactive)
39 | GGAAAACAAACCACAGCCATT against Tpbpa | -2.66 (active)
40 | GGGCACCUAGUUUCCAUGATT against Cox7b | -0.385 (inactive)
41 | GCACCCUACCUGCUAAUGUTT against Slitrk1 | 3.59 (active)
42 | GGUCAACAGAAUGAAAAAUTT against Runx1t1 | -0.211 (inactive)
43 | GGCAUUUGAGUGGACUGUUTT against Hirip3 | 0.421 (inactive)
44 | GGUCUAUCCCAUCAUGCCUTT against Clcnka | 0.583 (inactive)

Row | Sequence | z-score
45 | GGUCUAUCAGAUCAUCAAATT against Pde8a | 0.584 (inactive)
46 | GGCCAUAGUCCUGUUCACCTT against Nr2f2 | 0.492 (inactive)
47 | CCGCUUUUCAUAACACGAATT against Obp2a | 0.037 (inactive)
48 | GCAUCUCACUCGUAAAGGUTT against Tmprss11f | -0.555 (inactive)
49 | GGACACAGACCUUUGUUAATT against Lpar6 | -0.0566 (inactive)
50 | GCUUAAGUGUGAUACAGUGTT against Rars2 | 2.45 (active)
51 | GCUCAUCUUAUCCUCUAAGTT against Cts7 | 0.391 (inactive)
52 | GGACUUCUUAAUGUUUUACTT against Phf11a | 0.398 (inactive)
53 | GCUCACUAACUUUUACAAGTT against Fam166c | 0.419 (inactive)
54 | GGCAUUGAACAAGAAAGAATT against Mef2c | -0.94 (inactive)
55 | GGACAGGUGUCGAUCAAACTT against Zfp280c | 0.0987 (inactive)
56 | GCAUGAUAUCAGUGGCAAGTT against Itga11 | -2.41 (active)
57 | GGAAGUCCUGGACAUUCAGTT against Nfkbie | 5.66 (active)
58 | CCGAAUAUCGAGUUCCCAATT against Ceacam20 | -0.0196 (inactive)
59 | GCAUCUGGGACAUUUAGAGTT against Cd200r3 | -1.08 (inactive)
60 | GGAAGAACAUUGUUACCUGTT against Svep1 | 1.1 (inactive)
61 | GGGACAAGAUCUGAACUUCTT against Rgl3 | -0.36 (inactive)
62 | GGCGCACAAAGCUGUUCUUTT against Zbtb43 | -0.87 (inactive)
63 | GCUCAGUAAUCGCUGUCUATT against Olfr91 | -0.62 (inactive)
64 | GGUGCCGAACGUGUAAUUATT against Rarb | 0.936 (inactive)
65 | GCUAGCUGUUGUAAAAGAATT against Gm4841 | -0.507 (inactive)
66 | GCAUAUUGUGCGACUUUUCTT against Utp15 | -2.16 (active)

Row | Sequence | z-score
67 | GGUGCUGAUUACAGUAGAATT against Pcdhga10 | 2.01 (active)
68 | GGUCCUUUCCCAUAACCUGTT against Swap70 | -0.922 (inactive)
69 | GGAGAAGAGAAAGAUUCUUTT against Dhx9 | 0.724 (inactive)
70 | GCAAGAUGAGAAGGAUUUUTT against Zfp691 | 0.591 (inactive)
71 | CGGGACAUUCGUGAUCUUATT against Tmem114 | -2.38 (active)
72 | GCAUCGACAACCUCUCUAGTT against Hba-x | 3.15 (active)
73 | GCCGAGUUUACUUGUUUGATT against Exd1 | 0.554 (inactive)
74 | GGAUCUUUGCUACAAAAACTT against Fhl5 | 0.48 (inactive)
75 | GGAGCUUAGCCUCUGUAUGTT against Gatd3a | -0.86 (inactive)
76 | GGAAAAUCUUAGGAAGAUGTT against Elf4 | -0.39 (inactive)
77 | GGCUUAGCUUUUGUGAUUCTT against Olfr143 | -1.24 (inactive)
78 | GAAAUUCUUCCAGUGGAAGTT against Lrp2bp | 0.958 (inactive)
79 | GGUGACCACUUUUAUCUGATT against Olah | 0.601 (inactive)
80 | GCCCUCCUUAUAGCUUAAUTT against Asic3 | -2.2 (active)
81 | CCUGUUUAGCAUCUGGGAGTT against Gpr1 | 6.24 (active)
82 | CCUGGAGAUUCAGUACGAATT against Krt25 | 1.55 (inactive)
83 | CCUUGCUCUUUCCAGCUCUTT against Olfr704 | 0.332 (inactive)
84 | CGACCUGUUCGCCAUCAAATT against Scaf1 | 0.511 (inactive)
85 | GGUAAUGGAAAUGAACAAATT against Zfp353-ps | 0.381 (inactive)
86 | GGUGUUUUCUGUGCUGUGATT against Klhdc3 | -1.55 (inactive)
87 | GGAGCAACAGAGAUUUCUUTT against Sergef | 2.07 (active)
88 | CCUGGGAGCCUAUUAUUCUTT against Ndufb10 | -0.032 (inactive)

Row | Sequence | z-score
89 | GCAAGUGUUAGAACACAAGTT against Cish | 0.823 (inactive)
90 | GCACUGUGACGAUACAAGATT against Asb1 | -1.17 (inactive)
91 | GGGAGCAUUUCCUUAUACUTT against Tpmt | 0.67 (inactive)
92 | GGAAUACGGAAUCAUGGUUTT against Ift52 | -0.0653 (inactive)
93 | GGUUCCAAUGCUAUUGAAUTT against Tc2n | 0.391 (inactive)
94 | CCUGAUCCCAUGUAAAACATT against Sspn | -0.35 (inactive)
95 | GCAUCAACACCUGUUCUAUTT against Olfr376 | 1.02 (inactive)
96 | GGCAUAUACACAAUUGAUATT against Arsk | -1.27 (inactive)
97 | GGAACCAAUCGGGAUUUUGTT against B330016D10Rik | 0.179 (inactive)
98 | GCUGUGAUCUCAGUAUUCATT against Strbp | 0.443 (inactive)
99 | GGAAAUCCAUUGUUUAAAGTT against Wt1 | 2.01 (active)
100 | CCUUGAGAAAGCUCCAGUUTT against Cldn9 | 0.0773 (inactive)
101 | GGAAGAUAUUGCUGUUGGATT against Mbd4 | 0.823 (inactive)
102 | GCAAGUUGUCAAAUCUAAATT against Tspan13 | 1.42 (inactive)
103 | GGGUAAGUAUUGAACUCAUTT against Slc10a1 | 1.06 (inactive)
104 | UGUGGUCUUAGAAUCUAGCTT against Tdpoz3 | 4.49 (active)
105 | GGCCAUUUCUUUCAUAGAUTT against Dusp6 | 0.509 (inactive)
106 | CGUGUACCAGCUACCUAAGTT against Phc2 | -1.31 (inactive)
107 | CCAAGAUGCACAGUGAUAATT against Pknox2 | -0.925 (inactive)
